Tests used:
Assay in all cases: DAPPL (digital affinity profiling via proximity ligation, sequencing); 10 mM Tris-HCl pH 7.5, 50 mM NaCl, 1 mM DTT, 4% glycerol, room temperature, 30 min; GST-TFs on glutathione beads, 16-mer random dsDNA library, 0.1% formaldehyde crosslink after washing; high values mean tight binding
Settings in all cases: protein: recombinant; tags: N-terminal GST; dsDNA, one strand shown
[1] = target: T1, ERF (Homo sapiens, UniProt P50548 1-548)
T1 sequence: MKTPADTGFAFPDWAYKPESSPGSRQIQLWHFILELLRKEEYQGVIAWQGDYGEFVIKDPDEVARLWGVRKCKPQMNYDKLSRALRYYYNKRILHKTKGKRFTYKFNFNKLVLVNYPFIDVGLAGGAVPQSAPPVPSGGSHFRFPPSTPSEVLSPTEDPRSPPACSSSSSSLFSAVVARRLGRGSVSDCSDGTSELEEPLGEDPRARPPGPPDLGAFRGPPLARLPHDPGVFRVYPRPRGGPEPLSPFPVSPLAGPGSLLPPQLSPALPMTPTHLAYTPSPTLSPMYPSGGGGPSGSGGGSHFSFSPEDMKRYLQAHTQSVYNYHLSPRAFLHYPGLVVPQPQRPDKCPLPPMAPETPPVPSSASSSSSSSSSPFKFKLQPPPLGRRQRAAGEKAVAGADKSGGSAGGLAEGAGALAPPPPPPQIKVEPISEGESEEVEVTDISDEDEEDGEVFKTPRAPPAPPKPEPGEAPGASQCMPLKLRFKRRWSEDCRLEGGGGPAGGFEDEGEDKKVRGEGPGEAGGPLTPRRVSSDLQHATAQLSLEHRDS
Method in brief: (§1)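 Human transcription factors carrying a GST fusion were produced in yeast, bound to glutathione beads, tagged with DNA barcodes and pooled together with a tag-only sample. Each pool was held with 200 nmole of a random double-stranded 16-mer DNA library in Tris/NaCl/DTT/glycerol buffer for 30 min at room temperature, then washed, crosslinked in 0.1% formaldehyde, proximity-ligated with BsaI/T4 ligase (1 h, 37 °C), PCR-amplified and sequenced on an Illumina NextSeq500. Binding signal is the read frequency of each hexamer for a given factor divided by its frequency in the tag-only sample.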

[2] = target: T2, ETV3L (Homo sapiens, UniProt Q6ZN32 1-361)
T2 sequence: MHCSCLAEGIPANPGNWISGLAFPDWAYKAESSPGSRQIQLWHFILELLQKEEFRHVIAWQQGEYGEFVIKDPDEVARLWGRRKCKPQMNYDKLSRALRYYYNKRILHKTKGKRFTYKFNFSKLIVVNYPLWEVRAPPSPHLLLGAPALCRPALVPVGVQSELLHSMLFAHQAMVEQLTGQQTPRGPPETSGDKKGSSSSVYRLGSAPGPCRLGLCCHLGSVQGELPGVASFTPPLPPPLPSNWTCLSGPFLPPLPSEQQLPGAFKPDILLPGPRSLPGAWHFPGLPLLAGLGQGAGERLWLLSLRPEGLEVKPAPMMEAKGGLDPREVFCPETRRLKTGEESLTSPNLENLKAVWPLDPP
Method in brief: as §1

[3] = target: T3, ETS2 (Homo sapiens, UniProt P15036 1-469)
T3 sequence: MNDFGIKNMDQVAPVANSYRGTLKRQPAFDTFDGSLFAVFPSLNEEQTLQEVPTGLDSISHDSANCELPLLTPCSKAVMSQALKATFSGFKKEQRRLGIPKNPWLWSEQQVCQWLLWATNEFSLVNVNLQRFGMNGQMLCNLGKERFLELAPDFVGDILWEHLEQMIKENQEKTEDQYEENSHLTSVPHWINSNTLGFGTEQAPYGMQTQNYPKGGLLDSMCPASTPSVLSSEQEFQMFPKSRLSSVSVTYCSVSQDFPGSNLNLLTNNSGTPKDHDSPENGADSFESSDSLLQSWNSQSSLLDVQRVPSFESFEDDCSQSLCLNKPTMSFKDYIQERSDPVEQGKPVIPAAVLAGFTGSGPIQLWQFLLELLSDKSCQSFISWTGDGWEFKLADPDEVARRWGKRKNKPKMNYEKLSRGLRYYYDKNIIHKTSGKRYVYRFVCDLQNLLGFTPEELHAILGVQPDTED
Method in brief: as §1

[4] = target: T4, SPDEF (Homo sapiens, UniProt O95238 1-335)
T4 sequence: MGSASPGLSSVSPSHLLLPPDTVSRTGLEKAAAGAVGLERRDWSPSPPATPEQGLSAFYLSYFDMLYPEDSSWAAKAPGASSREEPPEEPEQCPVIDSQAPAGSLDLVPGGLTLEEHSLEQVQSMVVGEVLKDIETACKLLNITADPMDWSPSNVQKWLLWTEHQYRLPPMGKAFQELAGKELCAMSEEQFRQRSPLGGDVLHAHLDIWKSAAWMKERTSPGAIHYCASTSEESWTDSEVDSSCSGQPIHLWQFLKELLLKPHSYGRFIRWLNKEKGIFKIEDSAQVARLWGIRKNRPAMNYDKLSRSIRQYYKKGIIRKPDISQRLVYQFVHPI
Method in brief: as §1

[5] = target: T5, ETV7 (Homo sapiens, UniProt Q9Y603 1-341)
T5 sequence: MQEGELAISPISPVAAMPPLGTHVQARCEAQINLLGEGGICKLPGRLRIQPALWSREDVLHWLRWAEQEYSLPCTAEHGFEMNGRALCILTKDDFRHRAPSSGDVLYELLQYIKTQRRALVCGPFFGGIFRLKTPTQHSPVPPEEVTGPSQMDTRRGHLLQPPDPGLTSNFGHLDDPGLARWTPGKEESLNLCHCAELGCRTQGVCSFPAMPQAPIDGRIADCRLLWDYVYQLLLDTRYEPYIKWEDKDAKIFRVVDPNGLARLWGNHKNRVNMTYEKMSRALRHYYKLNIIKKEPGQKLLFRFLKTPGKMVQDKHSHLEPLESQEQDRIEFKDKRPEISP
Method in brief: as §1

[6] = target: T6, ELF5 (Homo sapiens, UniProt Q9UKW6-2 1-255)
T6 sequence: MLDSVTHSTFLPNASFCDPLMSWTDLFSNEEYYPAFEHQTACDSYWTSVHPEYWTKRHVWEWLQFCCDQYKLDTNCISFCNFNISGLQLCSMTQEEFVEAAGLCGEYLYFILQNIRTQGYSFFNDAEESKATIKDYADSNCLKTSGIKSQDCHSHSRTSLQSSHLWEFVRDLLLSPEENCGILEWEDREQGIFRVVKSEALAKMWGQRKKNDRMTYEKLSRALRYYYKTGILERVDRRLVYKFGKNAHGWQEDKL
Method in brief: as §1

[7] = target: T7, ETV3 (Homo sapiens, UniProt P41162-2 1-143)
T7 sequence: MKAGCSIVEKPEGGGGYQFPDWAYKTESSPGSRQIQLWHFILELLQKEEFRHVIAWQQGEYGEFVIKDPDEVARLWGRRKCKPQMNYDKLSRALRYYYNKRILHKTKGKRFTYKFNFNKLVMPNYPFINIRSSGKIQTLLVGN
Method in brief: as §1

[8] = target: ETV6 (Homo sapiens, UniProt P41212 1-452)
Chain of ETV6 (P41212 whole entry): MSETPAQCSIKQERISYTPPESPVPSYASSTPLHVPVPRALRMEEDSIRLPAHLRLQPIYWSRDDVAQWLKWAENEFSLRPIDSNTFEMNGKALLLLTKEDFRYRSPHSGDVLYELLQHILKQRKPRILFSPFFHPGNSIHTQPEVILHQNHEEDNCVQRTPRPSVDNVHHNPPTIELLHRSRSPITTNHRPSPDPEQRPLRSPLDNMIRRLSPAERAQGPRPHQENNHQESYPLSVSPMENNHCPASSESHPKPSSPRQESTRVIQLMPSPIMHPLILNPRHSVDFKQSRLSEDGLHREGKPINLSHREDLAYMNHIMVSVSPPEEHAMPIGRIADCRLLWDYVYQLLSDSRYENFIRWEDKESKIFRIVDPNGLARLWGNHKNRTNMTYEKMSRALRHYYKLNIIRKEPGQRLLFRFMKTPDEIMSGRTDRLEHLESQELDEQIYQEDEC
Method in brief: as §1

Sequence | binding signal [1] | binding signal [2] | binding signal [3] | binding signal [4] | binding signal [5] | binding signal [6] | binding signal [7] | binding signal [8]
GAAACG | 1.27 fold enrichment (6-mer frequency, TF over GST control) | 1.18 fold enrichment (6-mer frequency, TF over GST control) | 1.17 fold enrichment (6-mer frequency, TF over GST control) | 1.23 fold enrichment (6-mer frequency, TF over GST control) | 1.4 fold enrichment (6-mer frequency, TF over GST control) | 1.29 fold enrichment (6-mer frequency, TF over GST control) | 1.28 fold enrichment (6-mer frequency, TF over GST control) | 1.34 fold enrichment (6-mer frequency, TF over GST control)
ACTGTT | 1.19 fold enrichment (6-mer frequency, TF over GST control) | 1.09 fold enrichment (6-mer frequency, TF over GST control) | 1.13 fold enrichment (6-mer frequency, TF over GST control) | 1.04 fold enrichment (6-mer frequency, TF over GST control) | 1.01 fold enrichment (6-mer frequency, TF over GST control) | 1.22 fold enrichment (6-mer frequency, TF over GST control) | 1.2 fold enrichment (6-mer frequency, TF over GST control) | 1.2 fold enrichment (6-mer frequency, TF over GST control)
GAACAC | 1.11 fold enrichment (6-mer frequency, TF over GST control) | 1.18 fold enrichment (6-mer frequency, TF over GST control) | 1.12 fold enrichment (6-mer frequency, TF over GST control) | 1.26 fold enrichment (6-mer frequency, TF over GST control) | 1.15 fold enrichment (6-mer frequency, TF over GST control) | 1.17 fold enrichment (6-mer frequency, TF over GST control) | 1.14 fold enrichment (6-mer frequency, TF over GST control) | 1.13 fold enrichment (6-mer frequency, TF over GST control)
TCCACT | 1.42 fold enrichment (6-mer frequency, TF over GST control) | 1.49 fold enrichment (6-mer frequency, TF over GST control) | 1.45 fold enrichment (6-mer frequency, TF over GST control) | 1.37 fold enrichment (6-mer frequency, TF over GST control) | 1.4 fold enrichment (6-mer frequency, TF over GST control) | 1.42 fold enrichment (6-mer frequency, TF over GST control) | 1.41 fold enrichment (6-mer frequency, TF over GST control) | 1.39 fold enrichment (6-mer frequency, TF over GST control)
ACCGTC | 1.25 fold enrichment (6-mer frequency, TF over GST control) | 1.23 fold enrichment (6-mer frequency, TF over GST control) | 1.28 fold enrichment (6-mer frequency, TF over GST control) | 1.35 fold enrichment (6-mer frequency, TF over GST control) | 1.09 fold enrichment (6-mer frequency, TF over GST control) | 1.08 fold enrichment (6-mer frequency, TF over GST control) | 1.2 fold enrichment (6-mer frequency, TF over GST control) | 1.21 fold enrichment (6-mer frequency, TF over GST control)
GCAACT | 1.07 fold enrichment (6-mer frequency, TF over GST control) | 1.17 fold enrichment (6-mer frequency, TF over GST control) | 1.16 fold enrichment (6-mer frequency, TF over GST control) | 1.11 fold enrichment (6-mer frequency, TF over GST control) | 1.2 fold enrichment (6-mer frequency, TF over GST control) | 1.18 fold enrichment (6-mer frequency, TF over GST control) | 1.16 fold enrichment (6-mer frequency, TF over GST control) | 1.24 fold enrichment (6-mer frequency, TF over GST control)
TATCCC | 1.52 fold enrichment (6-mer frequency, TF over GST control) | 1.52 fold enrichment (6-mer frequency, TF over GST control) | 1.47 fold enrichment (6-mer frequency, TF over GST control) | 1.72 fold enrichment (6-mer frequency, TF over GST control) | 1.53 fold enrichment (6-mer frequency, TF over GST control) | 2.05 fold enrichment (6-mer frequency, TF over GST control) | 1.62 fold enrichment (6-mer frequency, TF over GST control) | 1.51 fold enrichment (6-mer frequency, TF over GST control)
ATTGCT | 1.15 fold enrichment (6-mer frequency, TF over GST control) | 1.25 fold enrichment (6-mer frequency, TF over GST control) | 1.23 fold enrichment (6-mer frequency, TF over GST control) | 1.17 fold enrichment (6-mer frequency, TF over GST control) | 1.43 fold enrichment (6-mer frequency, TF over GST control) | 1.18 fold enrichment (6-mer frequency, TF over GST control) | 1.11 fold enrichment (6-mer frequency, TF over GST control) | 1.15 fold enrichment (6-mer frequency, TF over GST control)

Source: paper PMC7862700, “An all-to-all approach to the identification of sequence-specific readers for epigenetic DNA modifications on cytosine”
